Experiment [1] relates to Wnt5a (protein binding on small-molecule microarray). As to the kind of experiment: Wnt5a binders on small-molecule microarray, primary screen, biophysical, 635/667 nm fluorescence (AID 1142).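 Further: fluorescence read at 667 nm with signal to noise per printed feature.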 To be noted: 635 nm fluorescence, higher = more signal.
A short description of experiment [2]: cell viability in Huh7 cells, primary screen, cytotoxicity control for HCV replication inhibitor project, CellTiter-Glo luminescence, basal, 48 h (AID 1143).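 Further: Huh7 hepatoma cells carrying a hepatitis C replication reporter with no stimulus; test concentration not given here.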 To be noted: Huh7 HCV replicon, higher = more signal, called active from +8 up or from −8 down. (In general: ATP-based viability assays read luminescence as a measure of living cells.)
Experiment [3] can be described thus: P. aeruginosa biofilm formation inhibitors, primary screen, PAO1 strain, BacTiter-Glo luminescence, LB-PBS (AID 1144). To be noted: 12 h, higher = more signal.
A short description of experiment [4]: CREB reporter modulators without forskolin, primary screen, cell-based, PC12, CRE-LacZ reporter, unstimulated (AID 1145). To be noted: no forskolin, luminescence, 4.5 h, higher = more signal, called active from +8 up or from −8 down.
Experiment [5] is described as follows: CREB reporter modulators under forskolin, primary screen, cell-based, PC12, CRE-LacZ reporter, forskolin-stimulated (AID 1146).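 Further: PC12 cells with 6xCRE LacZ reporter stimulated by forskolin 10 µM; beta-galactosidase reporter signal reflecting CREB driven transcription.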 The note with it: luminescence, 4.5 h, higher = more signal, called active from +8 up or from −8 down.
The target in experiment [6] is Streptavidin (Streptomyces avidinii) (UniProt P22629). As to the kind of experiment: streptavidin binders on small-molecule microarray, primary screen, artefact control for SMM compound annotation, biophysical, 635/667 nm fluorescence (AID 1147).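 Further: signal reflects streptavidin binding to arrayed compounds as a control protein.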 The note with it: streptavidin binding, higher = more signal.
A short description of experiment [7]: small-molecule binders of probe aInhba, primary screen, biochemical, small-molecule microarray, 635/667 nm fluorescence (AID 1148).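 Further: score merges 667nm spot fluorescence with signal-to-noise for antibody binding to printed compounds.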 To be noted: higher = more signal.
The target of experiment [8] is Torsin-1A (Homo sapiens) (UniProt O14656). Description: torsin A binders from cell lysate, primary screen, small-molecule microarray, wild-type, 635/667 nm (AID 1149). To be noted: COS7 hTOR1A-WT lysate, 635 nm fluorescence, higher = more signal.
Experiment [9] has the same target. Description: small-molecule binders of mutant TOR1A in lysate, primary screen, cell lysate, small-molecule microarray, COS7 lysate, 635/667 nm fluorescence (AID 1150).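 Further: score pools 667 nm emission and signal to noise measuring lysate protein binding.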 The note with it: COS7 hTOR1A mutant lysate, 635 nm fluorescence, higher = more signal.
Experiment [10] deals with Sonic hedgehog protein (Shh). As to the kind of experiment: small-molecule binders of Shh protein, primary screen, biochemical, small-molecule microarray, 635/667 nm fluorescence (AID 1151).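 Further: Shh protein binding to compounds spotted on small-molecule microarray slides; score combines spot fluorescence intensity with signal-to-noise across triplicate slides.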 To be noted: small-molecule microarray binding, 635 nm fluorescence; higher = more signal.
The nature of experiment [11]: E. coli DRC41 culture turbidity changes, primary screen, E. coli filamentation inducer project, strain DRC41, OD650, 48 h (AID 1152).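 Further: E. coli MC1000 strain DRC41 lacking acrAB efflux pump and sulA.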 To be noted: E. coli DRC41 (acrAB sulA), higher = more signal, called active from +8 up or from −8 down.
The nature of experiment [12]: small-molecule binders of probe aLefty1, primary screen, biochemical, small-molecule microarray, 635/667 nm fluorescence (AID 1153).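 Further: score merges spot fluorescence with signal-to-noise ratio from the scanned slide images.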 The note with it: higher = more signal.
Experiment [13] in a line: PSAC antagonists in infected red cells, primary screen, cell-based, P. falciparum Indochina, OD700, 1 h (AID 1154). The note with it: P. falciparum Indochina infected RBC osmotic lysis, higher = more signal, called active from +8 up or from −8 down.
Experiment [14] can be described thus: PSAC antagonists in infected red cells, primary screen, cell-based, P. falciparum Indochina, OD700, 2 h (AID 1155).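 Further: lysis reports solute entry through the parasite surface anion channel PSAC; channel blockers reduce lysis of infected cells.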 The note with it: P. falciparum Indochina infected erythrocytes, osmotic lysis OD700; higher = more signal, called active from +8 up or from −8 down.
A short description of experiment [15]: osmotic lysis modulators in infected erythrocytes, primary screen, PSAC antagonist project, cell-based, P. falciparum Indochina, OD700, 3 h (AID 1156). To be noted: higher = more signal, called active from +8 up or from −8 down.
Experiment [16] is described as follows: PSAC antagonists in infected red cells, primary screen, cell-based, P. falciparum Indochina, OD700, 18 h (AID 1157). To be noted: P. falciparum Indochina infected erythrocytes, osmotic lysis OD700, 18 h; higher = more signal, called active from +8 up or from −8 down.
Experiment [17] can be described thus: modulators of S6 phosphorylation in cells, primary screen, cell-based, A549, cytoblot, luminescence, serum-stimulated (AID 1158).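 Further: serum-stimulated A549 lung adenocarcinoma cells; signal is phosphorylated S6 detected by cytoblot immunostaining with HRP secondary.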 The note with it: A549 phospho-S6 cytoblot, 5 h, higher = more signal.
The target in experiment [18] is NADPH oxidase 2 (Homo sapiens) (UniProt P04839). Description: NOX2-dependent H2O2 signal modulators, primary screen, NOX inhibitor project, cell-based, HEK293-NOX2, PMA-stimulated, Amplex Red fluorescence (AID 1159). Further: test concentration not given here. To be noted: 45 min, higher = more signal, called active from +8 up or from −8 down.
Experiment [19] concerns the target NADPH oxidase 4 (Homo sapiens) (UniProt Q9NPH5). As to the kind of experiment: NOX4-dependent H2O2 signal modulators, primary screen, NOX inhibitor project, cell-based, HEK293-NOX4, tetracycline-induced, Amplex Red fluorescence (AID 1160). The note with it: 45 min, higher = more signal, called active from +8 up or from −8 down.
Experiment [20] has as its target NADPH oxidase 5 (Homo sapiens) (UniProt Q96PH1). As to the kind of experiment: NOX5-dependent H2O2 signal modulators, primary screen, NOX inhibitor project, cell-based, HEK293-NOX5, Amplex Red fluorescence (AID 1161). The note with it: HEK293-NOX5, ionomycin, 45 min, higher = more signal.

Active and inactive are the calls of the source. Unless noted, how the calls were made is not given here.

Chain of Torsin-1A (Homo sapiens) (O14656 whole entry, looked up): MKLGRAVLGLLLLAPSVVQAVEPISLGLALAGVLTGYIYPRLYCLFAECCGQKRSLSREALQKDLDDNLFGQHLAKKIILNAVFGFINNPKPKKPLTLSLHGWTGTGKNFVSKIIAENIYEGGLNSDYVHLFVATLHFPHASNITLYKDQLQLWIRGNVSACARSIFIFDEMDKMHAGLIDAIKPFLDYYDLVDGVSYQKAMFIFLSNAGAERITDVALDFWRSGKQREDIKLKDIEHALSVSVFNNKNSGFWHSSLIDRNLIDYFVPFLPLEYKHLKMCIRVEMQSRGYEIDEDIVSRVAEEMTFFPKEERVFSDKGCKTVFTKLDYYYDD
Chain of Streptavidin (Streptomyces avidinii) (P22629 whole entry, looked up): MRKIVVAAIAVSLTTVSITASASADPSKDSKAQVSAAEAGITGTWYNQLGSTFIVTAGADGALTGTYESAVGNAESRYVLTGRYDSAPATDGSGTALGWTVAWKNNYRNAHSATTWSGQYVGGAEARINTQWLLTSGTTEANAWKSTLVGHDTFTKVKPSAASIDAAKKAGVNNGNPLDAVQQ
Chain of NADPH oxidase 4 (Homo sapiens) (Q9NPH5 whole entry, looked up): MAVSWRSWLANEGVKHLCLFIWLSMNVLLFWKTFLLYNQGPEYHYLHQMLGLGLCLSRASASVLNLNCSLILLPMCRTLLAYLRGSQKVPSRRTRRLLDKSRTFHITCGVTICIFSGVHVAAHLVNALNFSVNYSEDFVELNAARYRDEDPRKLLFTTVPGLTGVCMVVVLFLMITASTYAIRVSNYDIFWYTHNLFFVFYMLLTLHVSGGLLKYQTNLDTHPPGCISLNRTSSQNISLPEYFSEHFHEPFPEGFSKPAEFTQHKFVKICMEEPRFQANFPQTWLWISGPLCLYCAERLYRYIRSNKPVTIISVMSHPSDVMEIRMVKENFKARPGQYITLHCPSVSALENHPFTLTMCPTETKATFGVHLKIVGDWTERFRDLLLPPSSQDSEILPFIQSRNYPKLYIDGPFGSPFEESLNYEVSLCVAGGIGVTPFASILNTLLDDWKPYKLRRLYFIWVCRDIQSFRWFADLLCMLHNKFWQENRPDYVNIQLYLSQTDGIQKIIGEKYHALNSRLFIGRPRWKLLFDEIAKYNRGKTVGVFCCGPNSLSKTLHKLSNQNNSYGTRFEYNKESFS
Chain of NADPH oxidase 5 (Homo sapiens) (Q96PH1 whole entry, looked up): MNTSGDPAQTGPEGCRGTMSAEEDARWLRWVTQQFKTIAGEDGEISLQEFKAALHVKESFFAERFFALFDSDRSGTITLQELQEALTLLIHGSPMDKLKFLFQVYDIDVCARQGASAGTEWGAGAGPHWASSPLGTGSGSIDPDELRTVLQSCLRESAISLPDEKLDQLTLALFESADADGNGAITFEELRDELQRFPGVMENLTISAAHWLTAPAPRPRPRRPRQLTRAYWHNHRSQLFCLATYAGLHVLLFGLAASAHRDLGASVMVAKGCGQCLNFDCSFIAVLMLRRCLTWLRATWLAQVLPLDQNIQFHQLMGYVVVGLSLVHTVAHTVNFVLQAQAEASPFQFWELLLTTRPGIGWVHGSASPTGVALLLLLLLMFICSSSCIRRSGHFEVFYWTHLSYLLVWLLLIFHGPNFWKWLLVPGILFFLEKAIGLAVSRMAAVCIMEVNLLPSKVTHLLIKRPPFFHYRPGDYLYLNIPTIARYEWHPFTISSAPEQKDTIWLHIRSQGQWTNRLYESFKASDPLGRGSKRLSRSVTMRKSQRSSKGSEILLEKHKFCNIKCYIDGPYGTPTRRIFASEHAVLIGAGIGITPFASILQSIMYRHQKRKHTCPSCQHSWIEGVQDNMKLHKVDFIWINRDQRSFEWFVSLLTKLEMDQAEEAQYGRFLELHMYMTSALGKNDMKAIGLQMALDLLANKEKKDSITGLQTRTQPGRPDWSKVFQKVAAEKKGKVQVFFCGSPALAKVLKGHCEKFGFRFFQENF
Chain of NADPH oxidase 2 (Homo sapiens) (P04839 whole entry, looked up): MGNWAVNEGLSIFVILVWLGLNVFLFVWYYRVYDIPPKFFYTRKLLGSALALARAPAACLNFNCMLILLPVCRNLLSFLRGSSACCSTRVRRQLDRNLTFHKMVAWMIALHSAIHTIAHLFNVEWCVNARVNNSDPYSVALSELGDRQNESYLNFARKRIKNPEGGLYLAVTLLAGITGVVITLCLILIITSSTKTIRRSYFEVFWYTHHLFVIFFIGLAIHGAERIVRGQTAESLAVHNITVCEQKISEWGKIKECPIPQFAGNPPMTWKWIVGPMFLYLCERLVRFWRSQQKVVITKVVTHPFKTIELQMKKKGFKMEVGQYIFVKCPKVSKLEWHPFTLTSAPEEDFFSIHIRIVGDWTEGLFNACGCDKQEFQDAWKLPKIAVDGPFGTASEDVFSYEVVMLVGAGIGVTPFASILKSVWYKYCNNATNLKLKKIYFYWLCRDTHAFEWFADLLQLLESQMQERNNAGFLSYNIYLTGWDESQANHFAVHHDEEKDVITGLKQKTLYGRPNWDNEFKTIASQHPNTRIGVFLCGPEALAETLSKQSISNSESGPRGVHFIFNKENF

For `[N-]=[N+]=Nc1ccccc1[C@H]1OC(c2ccc(OCCCO)cc2)=N[C@@]1(Cc1ccccc1)C(=O)N1CCOCC1`, the composite z-score came out at 0.267 in [1]; 2.01 in [6]; 0.554 in experiment [7]; 0.124 with Torsin-1A (Homo sapiens) [8]; 0.212 with Torsin-1A (Homo sapiens) [9]; 0.672 in experiment [10]. This compound registered a composite z-score in experiment [12] of 0.342. The z-score in experiment [2] is -4.05 (inactive); in experiment [3], -0.622 (inactive); in experiment [4], -0.0341 (inactive); in experiment [5], -1.62 (inactive); in [11] it was -0.388 (inactive); in experiment [13], 30.8 (active). Also, the z-score in experiment [14] is 30.6 (active); in experiment [15] it was 2.96 (inactive); in experiment [16] it was 9.58 (active); in [17], -0.0055; in [18], -1.29 (inactive); in [19], 1.27 (inactive). For the same compound, the z-score in [20] stood at 1.13.
As to `C[N+](C)(C)CCCCCCNC(=O)[C@H]1C[C@H]2C(=O)N[C@@H](Cc3ccccc3)C(=O)N2[C@H]1c1cccc(OCCO)c1`, the composite z-score was 0.385 in [1]; -0.563 in [6]; 0.0176 in experiment [7]; 1.12 with Torsin-1A (Homo sapiens) [8]; 1.24 with Torsin-1A (Homo sapiens) [9]; 2.08 in experiment [10]. The compound also gave a composite z-score in experiment [12] of 0.222. Moreover, the z-score is -0.236 (inactive) in [2]; -0.278 (inactive) in experiment [3]; -0.252 (inactive) in [4]; -0.54 (inactive) in experiment [5]; 0.123 (inactive) in experiment [11]; 10.3 (active) in experiment [13]. Further, the z-score was 1.48 (inactive) in experiment [14]; -1.42 (inactive) in [15]; 0.719 (inactive) in experiment [16]; -0.62 in [17]; 1.78 (inactive) in [18]; 0.576 (inactive) in experiment [19]. In experiment [20], this compound displayed a z-score of 1.13.
On to `O=C1OCCC=C[C@H]2OC34C=CCN(CCN5CCOCC5)C(=O)[C@H]3N(CCCCCO)C(=O)[C@@H]4C12` (stereo not given in full), for which the composite z-score in experiment [1] is -0.135; in [6], 1.38; in [7] it was -0.253; with Torsin-1A (Homo sapiens) [8], 1.14; with Torsin-1A (Homo sapiens) [9] it was 1.52; in experiment [10] it was 0.139. In addition, the composite z-score in experiment [12] is -0.103. Also, the z-score in experiment [2] is 0.201 (inactive); in [3] it was -0.199 (inactive); in experiment [4], 1.14 (inactive); in experiment [5] it was 0.25 (inactive); in [11], 0.725 (inactive); in experiment [13], 2.61 (inactive). In addition, the z-score in experiment [14] was 0.535 (inactive); in experiment [15] it was 2.32 (inactive); in experiment [16], 0.305 (inactive); in experiment [17], -0.0483; in experiment [18], 0.855 (inactive); in experiment [19] it was 0.393 (inactive). In experiment [20], this compound came in with a z-score of 1.85.
In the case of `[N-]=[N+]=Nc1ccccc1C[C@]1(C(=O)NCC(O)CO)N=C(c2ccc(OCCCO)cc2)O[C@H]1c1ccccc1` (stereo not given in full), the composite z-score in experiment [1] was -0.541; in experiment [6], 0.204; in [7], 0.0134; with Torsin-1A (Homo sapiens) [8] it was -0.268; in the experiment with Torsin-1A (Homo sapiens) [9], 0.089; in experiment [10], -1.61. In experiment [12], this compound displayed a composite z-score of 0.027. Besides, the z-score in [2] is -3.23 (inactive); in [3], 0.382 (inactive); in [4], 1.19 (inactive); in [5], -1.55 (inactive); in experiment [11] it was -0.2 (inactive); in [13], 19.9 (active). Also, the z-score is 3.78 (inactive) in experiment [14]; 1.64 (inactive) in experiment [15]; 1.18 (inactive) in [16]; -0.132 in [17]; 1.34 (inactive) in [18]; 0.567 (inactive) in experiment [19]. Also, in experiment [20], the z-score was -1.25.

(Values after PubChem BioAssay.)
